Results filed as inconclusive are left out. Unmarked numbers belong to inactive results. Calls of active or inactive are those of the source. Calls come from the whole dose curve; as a rule, active = well fitted inhibition curve with a large enough effect; inconclusive = small, poorly fitted or top-dose-only effect; inactive = flat fitted curve, though single readings scatter. Peptide text beside a SMILES is read from it.
target: Luciferin 4-monooxygenase (Photinus pyralis) (UniProt P08659); assay: Biochemical firefly luciferase enzyme assay for NPC (AID 624030); note: nearly all actives have a fitted effect of over 70% in size;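 for activity change, negative = inhibition: 0% = DMSO and -100% = full luciferase inhibition by PTC124 control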; conditions: purified P. pyralis luciferase, luminescence, 5 min; series mostly up to 58.6 µM; activity change, negative = inhibition: at the top concentration
Sequence (P08659 whole entry, looked up): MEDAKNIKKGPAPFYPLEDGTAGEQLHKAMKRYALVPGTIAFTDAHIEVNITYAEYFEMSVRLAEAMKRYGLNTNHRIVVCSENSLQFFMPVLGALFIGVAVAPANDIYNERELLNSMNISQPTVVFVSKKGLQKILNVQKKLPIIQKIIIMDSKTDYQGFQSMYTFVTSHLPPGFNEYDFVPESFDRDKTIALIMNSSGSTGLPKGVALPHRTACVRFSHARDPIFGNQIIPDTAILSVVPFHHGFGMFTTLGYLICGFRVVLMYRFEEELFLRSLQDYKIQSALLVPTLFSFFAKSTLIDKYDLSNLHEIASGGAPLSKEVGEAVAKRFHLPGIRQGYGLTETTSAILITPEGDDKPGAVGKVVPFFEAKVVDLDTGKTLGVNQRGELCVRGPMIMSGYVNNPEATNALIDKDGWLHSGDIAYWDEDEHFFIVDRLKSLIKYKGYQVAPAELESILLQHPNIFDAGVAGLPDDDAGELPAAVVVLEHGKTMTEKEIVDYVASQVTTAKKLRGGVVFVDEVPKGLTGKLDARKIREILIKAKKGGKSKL
Source text: Charcot-Marie-Tooth-Association [CMTA] National Center for Advancing Translational Sciences [NCATS] Charcot-Marie-Tooth (CMT) disease was first characterized by Jean-Martin Charcot and Pierre Marie in France and, independently, by Howard Henry Tooth in England in 1886. CMT is one of the most common inherited neurological diseases, affecting approximately 1 in 2,500 Americans. […] The most prevalent type of CMT is known as CMT1A and caused by a duplication of the PMP22 gene which leads to over-expression of this protein. PMP22 is a glycosylated intrinsic membrane protein accounting for 2-5% of the myelin protein content, and its over-expression results in demyelination and subsequently axonal loss. A pair of cellular transcription-based assays was developed in the S16 rat Schwann cell lines (Hai, M., et al., 2002) stably transfected with orthogonal reporters - firefly luciferase (Fluc) and beta-lactamase (beta-Lac) - whose expression is driven by an intronic regulatory element of the PMP22 gene (Jones, E.A., et al., 2011) to recapitulate endogenous expression of PMP22. A comprehensive library of approved drugs, the NCGC Pharmaceutical Collection (Huang, R., et al., 2011), was screened in the cross-validating platform of the orthogonal reporter assays to identify drug modulators inhibitory towards PMP22 expression. A set of counter-screens was devised to address non-specific activity of the library. An ATP-dependent CellTiter-Glo assay (developed by Promega Corp) was utilized to control cell viability. In addition, biochemical Fluc enzyme assay was performed to assess direct inhibition of the Fluc enzymatic activity. References Hai, M., Muja, N., DeVries, G.H., Quarles, R.H. and Patel, P.I. Comparative analysis of Schwann cell lines as model systems for myelin gene transcription studies. J Neurosci Res, 2002. 69(4): pp 497-508 Huang, R., Southall, N., Wang, Y., Yasgar A., Shinn P., Jadhav, A. , Nguyen, D.-T. and Austin, C.P., The NCGC pharmaceutical collection: a comprehensive resource of clinically approved drugs enabling repurposing and chemical genomics. Sci Transl Med, 2011. 3(80): p. 80ps16.
Compounds were transferred to the plates in 23nl, and one microliter/well luciferase enzyme-buffer solution (10 nM P. pyralis luciferase and 50 mM Tris Acetate final concentrations) was dispensed yielding a final reaction volume of […]. Luciferase luminescence was measured by a ViewLux plate reader within 5 minutes of enzyme-buffer addition. The % activity was determined by normalizing to the average readings of PTC124 (a positive control) relative to DMSO (0% Activity). The concentration-effect curves were then classified based on curve quality (r2), response magnitude and degree of measured activity.
Potency is the fitted concentration of half-maximal effect.

Row | SMILES | activity change, negative = inhibition | Potency
1 | Cc1ccc(Nc2nccc(N(C)c3ccc4c(C)n(C)nc4c3)n2)cc1S(N)(=O)=O | -4.92% | –
2 | CC(C)c1ccc2oc3nc(N)c(C(=O)O)cc3c(=O)c2c1 | – | 405 nM (active)
3 | CC1Cc2ccccc2N1NC(=O)c1ccc(Cl)c(S(N)(=O)=O)c1 (stereo not given) | -0.914% | –
4 | CNC[C@@H](O)[C@@H](O)[C@H](O)[C@H](O)CO | 0.506% | –
5 | O=C(O)c1cn(-c2ccc(F)cc2)c2cc(N3CCNCC3)c(F)cc2c1=O | 8.54% | –
6 | CC(C)[C@H](N)C(=O)OCCOCn1cnc2c(=O)[nH]c(N)nc21 | 3.02% | –
7 | CC1=C(C)C(=O)C(C(CCCCCC(=O)O)c2ccccc2)=C(C)C1=O (stereo not given) | -9.33% | –
8 | N=C(N)c1ccc2cc(OC(=O)c3ccc(N=C(N)N)cc3)ccc2c1 | 7.88% | –
9 | NS(=O)(=O)c1cc(C(=O)O)c(NCc2ccco2)cc1Cl | -0.519% | –
10 | Cc1c(C(=O)NN2CCCCC2)nn(-c2ccc(Cl)cc2Cl)c1-c1ccc(Cl)cc1 | -2.93% | –
11 | CC1(C)NC(=O)N(c2ccc([N+](=O)[O-])c(C(F)(F)F)c2)C1=O | -4.26% | –
12 | COc1ccc(C2(C#N)CCC(C(=O)O)CC2)cc1OC1CCCC1 (stereo not given) | -1.61% | –
13 | CN(C)C(=O)COC(=O)Cc1ccc(OC(=O)c2ccc(N=C(N)N)cc2)cc1 | 0.887% | –
14 | Cn1c(NCCN(CCO)CCCc2ccc([N+](=O)[O-])cc2)cc(=O)n(C)c1=O | 1.4% | –
15 | Cc1ccc(C)c(OCCCC(C)(C)C(=O)O)c1 | -10.4% | –
16 | CC[C@]1(O)C[C@H]2CN(CCc3c([nH]c4ccccc34)[C@@](C(=O)OC)(c3cc4c(cc3OC)N(C=O)[C@H]3[C@@](O)(C(=O)OC)[C@H](OC(C)=O)[C@]5(CC)C=CCN6CC[C@]43[C@@H]65)C2)C1 | 2.09% | –
17 | Cc1c(OCC(F)(F)F)ccnc1CS(=O)c1nc2ccccc2[nH]1 (stereo not given) | -8.04% | –
18 | CCc1nc(N)nc(N)c1-c1ccc(Cl)cc1 | 3.33% | –
19 | Clc1ccc(C(Cn2ccnc2)OCc2ccsc2Cl)c(Cl)c1 (stereo not given) | -1.88% | –
20 | c1cnc2cc3c(cc2n1)C1CNCC3C1 | 1.48% [at 123 µM] | –

Row | SMILES | activity change, negative = inhibition | Potency
21 | CN(c1nccc(=O)[nH]1)C1CCN(c2nc3ccccc3n2Cc2ccc(F)cc2)CC1 | -0.696% | –
22 | Nc1ccc(S(N)(=O)=O)cc1 | 0.175% | –
23 | COC(=O)[C@H](Cc1ccccc1)NC(=O)[C@@H](N)CC(=O)O (H-Asp-Phe-OMe) | 0.184% | –
24 | Nc1cccc2c1CN(C1CCC(=O)NC1=O)C2=O (stereo not given) | 1.23% | –
25 | COc1cc(OC)c(C(=O)CCCN2CCCC2)c(OC)c1 | 2% [at 24.9 µM] | –
26 | O=C(NCCO[N+](=O)[O-])c1cccnc1 | -0.228% | –
27 | CCC1=C(C)CN(C(=O)NCCc2ccc(S(=O)(=O)NC(=O)NC3CCC(C)CC3)cc2)C1=O (stereo not given) | -10.3% | –
28 | O=C(O)c1cc(=O)c2c(OCC(O)COc3cccc4oc(C(=O)O)cc(=O)c34)cccc2o1 | 4.47% | –
29 | COC1=C(OC)C(=O)C(CCCCCCCCCCO)=C(C)C1=O | -16.6% | –
30 | Cc1cc(C2CCCCC2)n(O)c(=O)c1 | 2.91% [at 24.9 µM] | –
31 | Cc1cc(=O)oc2cc(O)ccc12 | 1.12% [at 24.9 µM] | –
32 | CCCCC(CC)COC(=O)C(C#N)=C(c1ccccc1)c1ccccc1 (stereo not given) | -2.58% | –
33 | CCC[C@@H]1C[C@@H](C(=O)N[C@@H]([C@H]2O[C@H](SC)[C@H](O)[C@@H](O)[C@H]2O)[C@@H](C)O)N(C)C1 | 0.111% | –
34 | CC(C)c1nc(CN(C)C(=O)N[C@H](C(=O)N[C@@H](Cc2ccccc2)C[C@H](O)[C@H](Cc2ccccc2)NC(=O)OCc2cncs2)C(C)C)cs1 | -4.39% | –
35 | Cc1cc2cc3c(C)cc(=O)oc3c(C)c2o1 | -10.5% [at 24.9 µM] | –
36 | Cc1cc2c(s1)Nc1ccccc1N=C2N1CCN(C)CC1 | 4.52% | –
37 | COC(=O)C1=C(C)NC(C)=C(C(=O)OCCCN2CCC(c3ccccc3)(c3ccccc3)CC2)C1c1cccc([N+](=O)[O-])c1 (stereo not given) | 6.89% | –
38 | COc1c2occc2cc2ccc(=O)oc12 | -10.6% | –
39 | O=C(NC(Cc1cc(=O)[nH]c2ccccc12)C(=O)O)c1ccc(Cl)cc1 (stereo not given) | -0.831% | –
40 | C[Se]CCC(N)C(=O)O (stereo not given) | -1.5% | –

From PubChem BioAssay (NCATS)
